Measured values as given in PubChem BioAssay (EPA / NIEHS).
Several values for one entry are separate records, joined by “and”; a condition that tells them apart may be missing. Equal values may be shown once. Results filed as inconclusive are left out. Some structures have more than one record in an assay (separate samples or runs), and their calls can disagree. Activity calls are given as the source filed them. The calls were made as follows, unless noted: active = hit-call score of the fitted dose curve at least 0.9, where 1 is the maximum; inactive = score below 0.9.

Legend:
[1] = read-out: Interleukin-8 (IL8), CXCL8 (gene 3576); assay: BSK_3C_IL8: BioMAP Diversity Plus: 3C Assay for Interleukin-8 (IL8) Biomarker Activity (AID 2283020); conditions: primary human endothelial cells (HUVEC); actives raise or lower the signal
How it was run: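 Human vascular endothelial cells (umbilical vein) in the 3C system; IL-8 level detected by ELISA at 24 h post-dose, with DMSO as baseline.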

[2] = read-out: Monokine induced gamma interferon (MIG), CXCL9 (gene 4283); assay: BSK_3C_MIG: BioMAP Diversity Plus: 3C Assay for Monokine induced gamma interferon (MIG) Biomarker Activity (AID 2283021); conditions: primary human endothelial cells (HUVEC); actives raise or lower the signal;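 as to AC50: MIG protein level measured by immunoassay in the treated endothelial cultures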
How it was run: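 After 24 h of treatment, human umbilical vein endothelial cultures (3C system) had their MIG biomarker level determined by ELISA, with DMSO serving as negative control.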

[3] = BSK_3C_SRB: Viability Assessment in the BioMAP Diversity Plus: 3C Assay (AID 2283023); conditions: primary human endothelial cells (HUVEC);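 also: fitted both ways against DMSO so a hit may be signal rise or drop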
How it was run: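 Primary human umbilical vein endothelial cells in the 3C system were read 24 h after compound dosing. Total protein was stained with 0.1% sulforhodamine B after 10% TCA fixation and read at 560 nm, with bidirectional fitting against DMSO as baseline.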

[4] = read-out: Matrix Metallopeptidase 1 (MMP1), MMP1 (gene 4312); assay: BSK_BE3C_MMP1: BioMAP Diversity Plus: BE3C Assay for Matrix Metallopeptidase 1 (MMP1) Biomarker Activity (AID 2283024); conditions: primary human bronchial epithelial cells; actives raise or lower the signal
How it was run: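 Dose cells, wait 24 h, run MMP1 ELISA; cells are human bronchial epithelial primaries. Both increases and decreases relative to DMSO counted.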

[5] = BSK_3C_Vis: BioMAP Diversity Plus: 3C Assay for Morphology Visualization (AID 2283025); conditions: primary human endothelial cells (HUVEC);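 also: fitted both ways so gain or loss versus DMSO counts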;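 as to AC50: light microscopy image of cell morphology used as background control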
How it was run: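 Endothelial cells from human umbilical vein were treated with test chemicals for 24 h and inspected by light microscopy for changes in cell conformation.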

[6] = read-out: Pselectin, SELP (gene 6403); assay: BSK_4H_Pselectin: BioMAP Diversity Plus: 4H Assay for Pselectin Biomarker Activity (AID 2283026); conditions: primary human endothelial cells (HUVEC); actives raise or lower the signal
How it was run: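 Human vascular endothelium from umbilical vein; P-selectin measured by ELISA at 24 h post-dose, with cytotoxicity checked by sulforhodamine B total-protein staining in parallel cultures (0.1% SRB after 10% TCA fixation, read at 560 nm).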

[7] = BSK_4H_SRB: Viability Assessment in the BioMAP Diversity Plus: 4H Assay (AID 2283027); conditions: primary human endothelial cells (HUVEC);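 also: cells exposed to compound for 24 h before staining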;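 as to AC50: curves fitted both ways versus DMSO so AC50 may be loss or gain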
How it was run: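 Human umbilical vein endothelial cells were dosed with chemical and, after 24 h, fixed with 10% TCA, stained with 0.1% sulforhodamine B, and read at 560 nm to give total protein as a cytotoxicity measure. Bidirectional fitting relative to DMSO control.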

[8] = BSK_BE3C_SRB: Viability Assessment in the BioMAP Diversity Plus: BE3C Assay (AID 2283028); conditions: primary human bronchial epithelial cells;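 as to AC50: fitted both ways so AC50 may mark signal gain or loss versus DMSO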
How it was run: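 Human primary bronchial epithelial cells were exposed to test chemicals for 24 h. Total protein in parallel cultures was then measured by staining with 0.1% sulforhodamine B after 10% TCA fixation, with absorbance read at 560 nm. Activity was fitted bidirectionally against DMSO.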

[9] = read-out: Thrombomodulin, THBD (gene 7056); assay: BSK_3C_Thrombomodulin: BioMAP Diversity Plus: 3C Assay for Thrombomodulin Biomarker Activity (AID 2283029); conditions: primary human endothelial cells (HUVEC); actives raise or lower the signal
How it was run: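 Thrombomodulin ELISA, human primary HUVEC, 24 h post-dose; data fitted in both directions relative to DMSO.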

[10] = read-out: Urokinase-type plasminogen activator receptor (uPAR), PLAUR (gene 5329); assay: BSK_4H_uPAR: BioMAP Diversity Plus: 4H Assay for Urokinase-type plasminogen activator receptor (uPAR) Biomarker Activity (AID 2283030); conditions: primary human endothelial cells (HUVEC); actives raise or lower the signal
How it was run: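 Primary human umbilical vein endothelial cells were exposed to chemical for 24 h before cell-surface uPAR was quantified by ELISA. Activity was fitted bidirectionally against the DMSO negative control baseline.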

[11] = read-out: Vascular endothelial growth factor receptor 2 (Homo sapiens) (UniProt P35968); assay: BSK_4H_VEGFRII: BioMAP Diversity Plus: 4H Assay for Vascular endothelial growth factor receptor 2 (VEGFR2) Biomarker Activity (AID 2283031); conditions: primary human endothelial cells (HUVEC); actives raise or lower the signal;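 as to AC50: cell-surface VEGFR2 protein level quantified by ELISA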
How it was run: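 Primary human umbilical vein endothelial cells in the BioMAP 4H system were dosed with test chemical, and 24 h later VEGFRII was measured by ELISA. Activity was fitted bidirectionally against DMSO as negative control and baseline.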

[12] = read-out: Human Leukocyte Antigen - DR isotype (HLADR), HLA-DRA (gene 3122); assay: BSK_BE3C_HLADR: BioMAP Diversity Plus: BE3C Assay for Human Leukocyte Antigen - DR isotype (HLADR) Biomarker Activity (AID 2283032); conditions: primary human bronchial epithelial cells; actives raise or lower the signal
How it was run: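 Signal came from an ELISA for HLA-DR in human bronchial epithelial primary cells harvested 24 h after treatment; gain- and loss-of-signal fitting used DMSO controls as reference.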

[13] = read-out: Vascular cell adhesion molecule 1 (VCAM1), VCAM1 (gene 7412); assay: BSK_4H_VCAM1: BioMAP Diversity Plus: 4H Assay for Vascular cell adhesion molecule 1 (VCAM1) Biomarker Activity (AID 2283033); conditions: primary human endothelial cells (HUVEC); actives raise or lower the signal
How it was run: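 Endpoint derived from bidirectional fitting against DMSO controls of VCAM-1 ELISA signal in umbilical vein endothelial cells sampled at 24 h following treatment.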

[14] = read-out: Interferon-gamma inducible Protein 10 (IP10), CXCL10 (gene 3627); assay: BSK_BE3C_IP10: BioMAP Diversity Plus: BE3C Assay for Interferon-gamma inducible Protein 10 (IP10) Biomarker Activity (AID 2283034); conditions: primary human bronchial epithelial cells; actives raise or lower the signal
How it was run: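 Using primary human bronchial epithelial cultures, the assay captures IP-10 by ELISA one day (24 h) after exposure. Parallel SRB staining of total protein flags overt cytotoxicity. Fits run bidirectionally relative to DMSO.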

[15] = read-out: Transforming growth factor beta 1 (TGFb1), TGFB1 (gene 7040); assay: BSK_BE3C_TGFb1: BioMAP Diversity Plus: BE3C Assay for Transforming growth factor beta 1 (TGFb1) Biomarker Activity (AID 2283036); conditions: primary human bronchial epithelial cells; actives raise or lower the signal
How it was run: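 In this human primary bronchial epithelial system, an ELISA quantified TGF-b1 one day after dosing. Endpoint changes in either direction were fitted relative to DMSO.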

[16] = read-out: Plasminogen activator inhibitor-1 (PAI1), SERPINE1 (gene 5054); assay: BSK_BE3C_PAI1: BioMAP Diversity Plus: BE3C Assay for Plasminogen activator inhibitor-1 (PAI1) Biomarker Activity (AID 2283037); conditions: primary human bronchial epithelial cells; actives raise or lower the signal
How it was run: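 PAI-1 biomarker levels in treated human bronchial epithelial cells are determined by ELISA at 24 h. Both increases and decreases relative to DMSO are fitted.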

[17] = read-out: urokinase plasminogen activator (uPA), PLAU (gene 5328); assay: BSK_BE3C_uPA: BioMAP Diversity Plus: BE3C Assay for urokinase plasminogen activator (uPA) Biomarker Activity (AID 2283038); conditions: primary human bronchial epithelial cells; actives raise or lower the signal
How it was run: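 Human primary bronchial epithelial cells were exposed to chemical for 24 h, then uPA levels were measured by ELISA. Responses were fitted bidirectionally against DMSO as negative control and baseline. Parallel SRB staining of total protein gauged overt cytotoxicity.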

[18] = read-out: Urokinase-type plasminogen activator receptor (uPAR), PLAUR (gene 5329); assay: BSK_BE3C_uPAR: BioMAP Diversity Plus: BE3C Assay for Urokinase-type plasminogen activator receptor (uPAR) Biomarker Activity (AID 2283039); conditions: primary human bronchial epithelial cells; actives raise or lower the signal
How it was run: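 A uPAR ELISA serves as the readout, taken 24 h after treating primary human bronchial epithelial cells. Responses in either direction are fitted against DMSO, which defines baseline activity.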

[19] = target: human Vitamin D Receptor (VDR), VDR (gene 7421) (UniProt P11473); assay: ATG_VDR_TRANS: Attagene TRANS-FACTORIAL HepG2 Assay for human Vitamin D Receptor (VDR) (AID 2283022; active = hit-call score of the fitted dose curve at least 0.9, where 1 is the maximum)
How it was run: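 HepG2 cells were transiently transfected with multiple GAL4-UAS reporter units, so signal reflects exogenous chimeric receptor-Gal4 activity. After 24 h compound exposure, reporter mRNA was measured by RT-PCR, fluorescent labelling and capillary electrophoresis, fitted for gain of signal versus DMSO.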

[20] = read-out: Monokine induced gamma interferon (MIG), CXCL9 (gene 4283); assay: BSK_BE3C_MIG: BioMAP Diversity Plus: BE3C Assay for Monokine induced gamma interferon (MIG) Biomarker Activity (AID 2283035); conditions: primary human bronchial epithelial cells; actives raise or lower the signal;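 also: MIG protein measured by ELISA in BE3C cultures after 24 h of dosing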
How it was run: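 ELISA read-out of MIG in human lung bronchial epithelial primary cultures, 24 h post-dosing. Bidirectional curve fit vs DMSO baseline.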

Measured: AC50

Chain of human Vitamin D Receptor (VDR), VDR (gene 7421) (P11473 whole entry, looked up, the tested form may be a part): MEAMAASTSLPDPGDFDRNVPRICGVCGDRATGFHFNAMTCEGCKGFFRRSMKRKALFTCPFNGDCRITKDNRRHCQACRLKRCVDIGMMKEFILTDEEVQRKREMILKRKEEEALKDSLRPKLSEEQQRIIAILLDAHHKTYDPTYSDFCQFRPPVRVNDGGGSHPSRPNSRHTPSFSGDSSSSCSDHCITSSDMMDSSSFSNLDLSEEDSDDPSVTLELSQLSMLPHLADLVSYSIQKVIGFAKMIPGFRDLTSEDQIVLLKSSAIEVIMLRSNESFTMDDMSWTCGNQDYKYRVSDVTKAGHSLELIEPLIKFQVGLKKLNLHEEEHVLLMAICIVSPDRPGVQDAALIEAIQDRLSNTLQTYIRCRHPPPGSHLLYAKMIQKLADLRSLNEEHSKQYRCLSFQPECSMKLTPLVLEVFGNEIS

O=C(c1ccccc1)c1ccc(O)cc1O
inactive: [1] | [2] | [3] | [4] | [5] | [6] | [7] | [8] | [9] | [10] | [11] | [12] | [13] | [14] | [15] | [16] | [17] | [18]

COC(F)(C(F)F)C(F)(F)F (stereo not drawn)
inactive: [1] | [2] | [19] | [3] | [4] | [7] | [8] | [9] | [10] | [11] | [12] | [13] | [14] | [20] | [16] | [17] | [18]

Cc1cc(C)c(O)c(C(C)(C)C)c1
active: [1] 20 µM | [3] 30.1 µM | [4] 29 µM | [5] 14.9 µM | [7] 29.5 µM | [8] 32 µM | [9] 33.9 µM | [10] 37.7 µM | [12] 29.5 µM | [13] 30.4 µM | [14] 31 µM | [15] 29.8 µM | [16] 27.9 µM | [17] 28.7 µM | [18] 28.2 µM
inactive: [2] | [11]

CN(C(=O)C(F)(F)C(F)(F)C(F)(F)F)[Si](C)(C)C
inactive: [1] | [2] | [19] | [3] | [4] | [7] | [8] | [9] | [10] | [11] | [12] | [13] | [14] | [16] | [17] | [18]

CCN=C1C=CC(=C(c2ccc(N(CC)CC)cc2)c2ccc(N(CC)CC)cc2)c2ccccc21
inactive: [4] | [8] | [11] | [17]
active: [1] 4.77 µM and 4.29 µM | [2] 2.92 µM and 3.32 µM | [3] 1.6 µM and 1.67 µM | [4] 3.21 µM | [6] 1.46 µM and 957 nM | [7] 1.76 µM and 1.74 µM | [9] 4.54 µM and 3.14 µM | [10] 4.99 µM and 2.26 µM | [12] 1.85 µM and 1.69 µM | [13] 2.13 µM and 2.05 µM | [14] 2.46 µM and 2.22 µM | [16] 716 nM and 210 nM | [17] 2.03 µM | [18] 1.93 µM and 1.74 µM

NC(=O)C(F)(F)C(F)(F)C(F)(F)C(F)(F)C(N)=O
inactive: [1] | [2] | [19] | [3] | [4] | [7] | [8] | [9] | [10] | [11] | [12] | [13] | [14] | [20] | [16] | [17] | [18]

Cc1ccc(S(=O)(=O)C(I)I)cc1
active: [1] 4.26 µM | [2] 3.75 µM | [3] 5.27 µM | [4] 11.4 µM | [5] 1.85 µM | [6] 1.87 µM | [7] 1.98 µM | [8] 5.15 µM | [9] 4.78 µM | [10] 2.2 µM | [11] 1.87 µM | [12] 7 µM | [13] 2.19 µM | [14] 6.58 µM | [15] 7.3 µM | [16] 5.39 µM | [17] 6.62 µM | [18] 6.81 µM

O=C1c2c(O)ccc(Nc3ccc(CCO)cc3)c2C(=O)c2c([N+](=O)[O-])ccc(O)c21
active: [2] 34.2 µM | [4] 2.47 µM | [5] 15.4 µM | [6] 20 µM | [7] 31.3 µM | [9] 10.7 µM | [10] 31.1 µM | [11] 34.8 µM | [12] 3.43 µM | [13] 26.6 µM | [14] 20 µM
inactive: [1] | [3] | [8] | [15] | [16] | [17] | [18]

Nc1cc([N+](=O)[O-])cc(Cl)c1O
inactive: [1] | [2] | [3] | [4] | [5] | [6] | [7] | [8] | [9] | [10] | [11] | [12] | [13] | [20] | [15] | [16] | [17] | [18]
active: [14] 3.97 µM
